Experiments:
Test in all cases: log2 ratio of Biotin-Ahx-Ub-VS probe labelling (fragment/DMSO); higher = less target engagement (more negative = stronger competition), active = hit call of the paper (q ≤ 0.05, log2 ratio ≤ -1)
Settings in all cases: compound concentration: 200 uM; treatment time: 3 h
USP19 = target: T1, USP19 (UniProt O94966)
T1 sequence (whole entry): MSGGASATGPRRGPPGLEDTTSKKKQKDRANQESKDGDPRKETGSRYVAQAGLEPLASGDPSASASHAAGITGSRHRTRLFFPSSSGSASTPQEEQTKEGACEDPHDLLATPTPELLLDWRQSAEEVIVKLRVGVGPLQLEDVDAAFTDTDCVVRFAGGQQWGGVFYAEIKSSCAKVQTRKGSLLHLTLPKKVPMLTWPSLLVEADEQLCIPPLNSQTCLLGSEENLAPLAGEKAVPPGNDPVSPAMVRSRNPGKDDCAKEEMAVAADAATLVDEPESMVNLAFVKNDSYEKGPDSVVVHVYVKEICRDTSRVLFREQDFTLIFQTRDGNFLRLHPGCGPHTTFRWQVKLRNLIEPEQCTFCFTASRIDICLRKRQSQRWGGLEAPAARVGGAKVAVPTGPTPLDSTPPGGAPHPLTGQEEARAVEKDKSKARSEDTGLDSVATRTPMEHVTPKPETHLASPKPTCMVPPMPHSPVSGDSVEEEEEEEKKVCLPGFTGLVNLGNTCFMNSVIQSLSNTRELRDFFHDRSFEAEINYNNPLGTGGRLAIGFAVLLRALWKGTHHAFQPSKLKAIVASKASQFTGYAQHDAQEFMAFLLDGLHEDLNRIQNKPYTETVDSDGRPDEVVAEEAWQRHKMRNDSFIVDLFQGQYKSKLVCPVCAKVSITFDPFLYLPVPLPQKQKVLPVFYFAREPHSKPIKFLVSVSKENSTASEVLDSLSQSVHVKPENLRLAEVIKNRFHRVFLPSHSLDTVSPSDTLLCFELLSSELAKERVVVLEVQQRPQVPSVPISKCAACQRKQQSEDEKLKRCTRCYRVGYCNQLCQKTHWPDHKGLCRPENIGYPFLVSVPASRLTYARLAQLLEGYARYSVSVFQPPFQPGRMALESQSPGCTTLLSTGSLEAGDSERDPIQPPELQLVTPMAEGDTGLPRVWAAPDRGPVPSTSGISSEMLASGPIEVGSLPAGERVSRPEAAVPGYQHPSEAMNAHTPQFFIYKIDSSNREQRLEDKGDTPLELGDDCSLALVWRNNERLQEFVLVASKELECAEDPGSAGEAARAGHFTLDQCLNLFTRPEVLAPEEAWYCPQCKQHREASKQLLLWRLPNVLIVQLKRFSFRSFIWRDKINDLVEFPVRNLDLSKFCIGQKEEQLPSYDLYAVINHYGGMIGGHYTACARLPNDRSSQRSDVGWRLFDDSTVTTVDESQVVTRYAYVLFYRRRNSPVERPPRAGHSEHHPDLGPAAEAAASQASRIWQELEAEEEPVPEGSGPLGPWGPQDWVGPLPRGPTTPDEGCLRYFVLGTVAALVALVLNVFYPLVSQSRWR
How it was run: (§1)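 Fragment (200 µM) or vehicle was incubated for 3 h with triplicate HEK293T lysate samples of 495 µg, which were then treated with Biotin-Ahx-Ub-VS at 0.5 µM final for 1 h. Labelled DUBs were enriched on NeutrAvidin, digested with LysC and trypsin, and analysed by diaPASEF LC-MS/MS. Values are average log2 fragment/vehicle ratios from an unpaired t-test on global-median-normalised Spectronaut label-free quantities, using proteins with ≥2 unique peptides.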

USP24 = USP24 (UniProt Q9UPU5)
How it was run: as §1

USP25 = target: T2, USP25 (UniProt Q9UHP3)
T2 sequence (whole entry): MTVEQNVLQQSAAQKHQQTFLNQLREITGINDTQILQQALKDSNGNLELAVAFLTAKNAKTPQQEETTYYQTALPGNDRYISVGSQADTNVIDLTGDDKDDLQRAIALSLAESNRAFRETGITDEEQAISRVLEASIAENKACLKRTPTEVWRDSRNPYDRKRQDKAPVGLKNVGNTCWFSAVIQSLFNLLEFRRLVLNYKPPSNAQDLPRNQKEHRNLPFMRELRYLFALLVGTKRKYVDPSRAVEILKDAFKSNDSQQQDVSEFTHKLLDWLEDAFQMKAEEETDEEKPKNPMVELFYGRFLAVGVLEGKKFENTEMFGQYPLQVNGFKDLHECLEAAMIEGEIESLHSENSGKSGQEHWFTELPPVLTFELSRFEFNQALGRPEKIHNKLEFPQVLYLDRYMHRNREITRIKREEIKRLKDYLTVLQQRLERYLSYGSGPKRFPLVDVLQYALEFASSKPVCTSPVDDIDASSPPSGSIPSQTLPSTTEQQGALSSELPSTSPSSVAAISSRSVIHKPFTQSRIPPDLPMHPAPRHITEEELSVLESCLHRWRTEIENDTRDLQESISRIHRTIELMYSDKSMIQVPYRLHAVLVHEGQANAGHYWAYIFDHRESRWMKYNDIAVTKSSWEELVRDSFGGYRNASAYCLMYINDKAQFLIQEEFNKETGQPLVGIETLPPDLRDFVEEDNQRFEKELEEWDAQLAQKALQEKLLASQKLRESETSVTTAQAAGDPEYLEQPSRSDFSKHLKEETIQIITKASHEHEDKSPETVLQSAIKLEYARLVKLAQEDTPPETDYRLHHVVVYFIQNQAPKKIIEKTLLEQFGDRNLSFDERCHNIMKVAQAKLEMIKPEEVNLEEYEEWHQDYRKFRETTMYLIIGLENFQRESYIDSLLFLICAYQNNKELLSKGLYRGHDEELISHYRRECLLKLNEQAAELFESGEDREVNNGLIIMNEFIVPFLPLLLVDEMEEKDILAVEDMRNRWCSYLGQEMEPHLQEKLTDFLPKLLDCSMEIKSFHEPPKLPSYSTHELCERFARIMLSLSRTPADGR
How it was run: as §1

USP28 = target: T3, USP28 (UniProt Q96RU2)
T3 sequence (whole entry): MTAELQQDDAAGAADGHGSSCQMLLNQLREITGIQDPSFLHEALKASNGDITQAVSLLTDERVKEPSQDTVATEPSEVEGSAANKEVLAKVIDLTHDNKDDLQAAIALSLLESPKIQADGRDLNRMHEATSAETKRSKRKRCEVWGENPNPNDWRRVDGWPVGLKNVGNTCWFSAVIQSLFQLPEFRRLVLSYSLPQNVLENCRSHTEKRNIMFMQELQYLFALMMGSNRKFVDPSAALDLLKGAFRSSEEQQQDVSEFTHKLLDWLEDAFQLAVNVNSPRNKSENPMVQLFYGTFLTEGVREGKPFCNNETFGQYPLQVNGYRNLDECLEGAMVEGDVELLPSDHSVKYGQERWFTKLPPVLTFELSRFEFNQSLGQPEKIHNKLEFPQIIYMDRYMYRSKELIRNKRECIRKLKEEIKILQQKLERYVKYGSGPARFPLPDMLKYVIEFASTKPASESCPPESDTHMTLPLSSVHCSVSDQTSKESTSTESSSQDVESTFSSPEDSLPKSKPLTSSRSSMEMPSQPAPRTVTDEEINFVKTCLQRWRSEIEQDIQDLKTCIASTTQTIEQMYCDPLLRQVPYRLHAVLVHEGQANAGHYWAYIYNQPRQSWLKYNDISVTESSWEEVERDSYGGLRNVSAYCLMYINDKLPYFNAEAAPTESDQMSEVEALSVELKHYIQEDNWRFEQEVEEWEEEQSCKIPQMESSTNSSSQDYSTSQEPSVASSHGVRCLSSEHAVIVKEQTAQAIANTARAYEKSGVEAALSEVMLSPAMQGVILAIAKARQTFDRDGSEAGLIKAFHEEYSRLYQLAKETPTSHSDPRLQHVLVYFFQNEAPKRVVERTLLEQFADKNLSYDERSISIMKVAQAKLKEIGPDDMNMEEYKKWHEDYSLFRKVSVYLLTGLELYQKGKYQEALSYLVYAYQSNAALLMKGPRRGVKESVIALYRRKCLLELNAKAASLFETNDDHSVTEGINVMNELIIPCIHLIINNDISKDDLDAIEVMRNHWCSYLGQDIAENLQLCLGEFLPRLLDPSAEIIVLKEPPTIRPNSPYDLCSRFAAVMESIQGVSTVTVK
How it was run: as §1

Measured: log2 ratio of Biotin-Ahx-Ub-VS probe labelling

Chain of USP24 (Q9UPU5 whole entry): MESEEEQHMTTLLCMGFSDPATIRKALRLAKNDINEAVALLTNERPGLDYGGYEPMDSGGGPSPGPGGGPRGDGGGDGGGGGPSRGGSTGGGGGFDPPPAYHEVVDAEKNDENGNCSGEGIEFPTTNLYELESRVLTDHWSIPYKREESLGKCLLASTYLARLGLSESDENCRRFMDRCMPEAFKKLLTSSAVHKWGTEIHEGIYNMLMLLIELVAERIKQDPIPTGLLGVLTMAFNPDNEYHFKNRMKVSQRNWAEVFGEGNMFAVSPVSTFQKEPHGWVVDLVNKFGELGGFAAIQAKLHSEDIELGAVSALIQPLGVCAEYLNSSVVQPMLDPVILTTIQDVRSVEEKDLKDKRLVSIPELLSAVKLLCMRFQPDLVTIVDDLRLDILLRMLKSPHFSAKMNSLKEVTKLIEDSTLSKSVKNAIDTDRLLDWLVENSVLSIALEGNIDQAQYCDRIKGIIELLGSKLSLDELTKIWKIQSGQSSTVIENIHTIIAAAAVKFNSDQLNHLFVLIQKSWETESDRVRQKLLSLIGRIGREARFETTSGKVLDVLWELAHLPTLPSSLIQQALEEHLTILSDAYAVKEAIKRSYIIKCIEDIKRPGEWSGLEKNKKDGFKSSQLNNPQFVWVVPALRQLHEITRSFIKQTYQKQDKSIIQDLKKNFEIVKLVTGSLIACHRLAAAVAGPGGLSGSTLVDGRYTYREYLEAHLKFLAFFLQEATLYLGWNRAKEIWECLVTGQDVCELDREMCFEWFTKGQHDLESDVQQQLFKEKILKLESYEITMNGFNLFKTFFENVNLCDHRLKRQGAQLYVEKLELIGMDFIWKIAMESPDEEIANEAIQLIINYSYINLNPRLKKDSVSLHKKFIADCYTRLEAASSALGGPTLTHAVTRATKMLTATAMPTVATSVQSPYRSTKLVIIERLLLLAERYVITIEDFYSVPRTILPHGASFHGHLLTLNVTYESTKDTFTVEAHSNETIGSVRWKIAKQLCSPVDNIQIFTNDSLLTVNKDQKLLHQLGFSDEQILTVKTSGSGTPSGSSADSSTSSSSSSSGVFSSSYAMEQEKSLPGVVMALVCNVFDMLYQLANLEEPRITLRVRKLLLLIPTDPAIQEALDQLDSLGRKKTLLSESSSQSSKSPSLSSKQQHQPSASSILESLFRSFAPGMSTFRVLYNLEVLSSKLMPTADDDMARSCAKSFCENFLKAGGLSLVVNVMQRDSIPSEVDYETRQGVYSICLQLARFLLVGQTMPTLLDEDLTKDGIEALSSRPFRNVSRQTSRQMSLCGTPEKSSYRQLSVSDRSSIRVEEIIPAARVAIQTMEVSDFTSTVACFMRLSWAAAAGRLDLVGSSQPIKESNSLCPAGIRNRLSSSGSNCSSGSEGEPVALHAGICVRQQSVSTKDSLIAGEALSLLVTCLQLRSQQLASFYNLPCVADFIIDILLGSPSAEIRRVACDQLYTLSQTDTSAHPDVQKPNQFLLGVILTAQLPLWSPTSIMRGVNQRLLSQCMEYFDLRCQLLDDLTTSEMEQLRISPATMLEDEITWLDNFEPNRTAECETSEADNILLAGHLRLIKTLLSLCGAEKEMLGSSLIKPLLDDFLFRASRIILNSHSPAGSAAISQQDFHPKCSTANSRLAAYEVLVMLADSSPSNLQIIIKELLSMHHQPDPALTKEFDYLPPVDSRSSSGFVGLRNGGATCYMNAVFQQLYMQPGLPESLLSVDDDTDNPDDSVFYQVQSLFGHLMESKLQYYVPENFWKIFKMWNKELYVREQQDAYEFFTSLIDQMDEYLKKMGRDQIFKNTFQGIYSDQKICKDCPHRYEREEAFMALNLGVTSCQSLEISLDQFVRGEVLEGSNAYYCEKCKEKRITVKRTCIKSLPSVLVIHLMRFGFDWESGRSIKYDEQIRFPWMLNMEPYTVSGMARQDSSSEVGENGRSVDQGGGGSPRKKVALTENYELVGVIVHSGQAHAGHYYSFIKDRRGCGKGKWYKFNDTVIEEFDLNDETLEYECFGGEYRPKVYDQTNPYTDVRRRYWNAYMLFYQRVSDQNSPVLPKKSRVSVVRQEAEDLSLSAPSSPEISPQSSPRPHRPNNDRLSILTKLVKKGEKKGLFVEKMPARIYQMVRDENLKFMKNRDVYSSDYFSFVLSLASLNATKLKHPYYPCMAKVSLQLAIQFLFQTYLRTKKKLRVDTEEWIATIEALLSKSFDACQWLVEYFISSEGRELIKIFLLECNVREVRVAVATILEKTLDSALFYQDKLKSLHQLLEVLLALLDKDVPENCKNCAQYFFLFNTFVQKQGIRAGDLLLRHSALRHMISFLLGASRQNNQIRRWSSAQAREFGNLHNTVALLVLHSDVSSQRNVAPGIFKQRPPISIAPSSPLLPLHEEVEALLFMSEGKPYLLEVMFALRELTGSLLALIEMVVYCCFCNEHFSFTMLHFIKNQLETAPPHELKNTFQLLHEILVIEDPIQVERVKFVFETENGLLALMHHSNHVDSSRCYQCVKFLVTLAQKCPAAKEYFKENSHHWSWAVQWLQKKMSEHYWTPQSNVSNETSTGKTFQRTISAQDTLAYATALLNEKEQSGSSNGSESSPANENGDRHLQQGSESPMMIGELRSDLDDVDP

Cl.O=C(CCl)N1CCn2cncc2C1
inactive: USP19 -0.443 | USP24 -0.129 | USP25 -0.134 | USP28 -0.354

— the supplement of paper PMC11732987, “Enantioselective OTUD7B fragment discovery through chemoproteomics screening and high-throughput optimisation” (Communications Chemistry, 2025)
